# NS1 function inh – inhibitors of influenza NS1 protein function | Potency, µM (top dose mostly 46.1 µM), for the others: at the highest dose activity, positive = more growth | AID 2326 | hit rate 0.4% among 270,000; calls by dose curve; note: potency is the fitted concentration of half-maximal effect; actives are rising curves; nearly all actives have a fitted effect of over 50% in size
#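 Recovery from NS1-induced slow growth read by OD600 in budding yeast switched to galactose assay medium (pH 6.0, -URA) at 1:100 dilution. Compound 23 nl per well; the matching strain lacking NS1 serves as control.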
# CHX counter – counter-screen for Shiga toxin inhibitors: cycloheximide protein synthesis inhibition | AID 2314 | hit rate 12% among 300,000 | cell reporter, cycloheximide protein synthesis inhibition counterscreen | max response, %; in the data active = max response mostly above about 13%, no sharp cut-off; inactive = mostly below about 14%; note: read at 38.3 µM for the half of the compounds with a filed dose; 0% is about no effect
# Pf growth 48h – inhibits P. falciparum growth in the first generation, 48 h; P. falciparum luciferase growth in erythrocytes, 48 h; Potency, µM (doses to about 28.7 µM), inactives show top-dose activity change, negative = inhibition, usual class: inhibitors; hit rate 5.9% among 310,000; AID 504832; note: potency is the fitted concentration of half-maximal effect; % is set by controls: 0 for no effect and ±100 for the full control effect
#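 Luciferase-expressing parasites in RBCs, 2% Hct / 0.1% parasitemia final; RPMI 1640 + 0.5% Albumax; 37 C, 5% CO2, one generation; luminescence read-out, lower signal = inhibition.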
# Shiga inhibitor – inhibitors of Shiga toxin in Vero cells; Vero cells, Shiga toxin protein synthesis inhibition reporter; inhibition, % at 38.7 µM; hit rate 9.2% among 290,000; AID 2315; in the data active = inhibition mostly above about 28%, no sharp cut-off; inactive = mostly below about 43%; note: 0% is about no effect
# SARS PLpro yeast – blocks SARS-CoV papain-like protease in a yeast assay | S. cerevisiae expressing SARS-CoV PLpro, growth rescue | Potency, µM (top dose mostly 32.9 µM), inactives show at the top dose activity, positive = growth rescue, hits mostly activators | hit rate 0.19% among 330,000 | AID 485353; calls by dose curve; note: potency is the fitted concentration of half-maximal effect; 0% is about no effect; nearly all actives have a fitted effect of over 55% in size
# Pf growth 96h – inhibits malaria parasite growth, 96 h. Potency, µM (top dose mostly 28.7 µM), without a hit: top-dose activity change, negative = inhibition, hits mostly inhibitors. AID 504834. hit rate 6.9% among 320,000. P. falciparum luciferase reporter growth, 96 h; note: potency is the fitted concentration of half-maximal effect; % is set by controls: 0 for no effect and ±100 for the full control effect
#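 Delayed-death screen, second-generation endpoint: infected erythrocytes, 2% hematocrit, 0.05% parasitemia final; 96 hours at 37 C, 5% CO2; luciferase detection reagent; luminescence decrease equals reduced growth.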
# * marks the source's active call; other numbers are inactive results; u = inconclusive; x = no result shown; [ ] = another dose, or the depositor's remark. Shown are actives, neighbours in structure and some others; about 21% of the full set was active somewhere. Unless noted, calls come from the whole dose curve; as a rule, active = well fitted inhibition curve with a large enough effect; inconclusive = small, poorly fitted or top-dose-only effect, or another doubt; inactive = no such curve, though single readings can be large or run the other way.
SMILES,NS1 function inh,CHX counter,Pf growth 48h,Shiga inhibitor,SARS PLpro yeast,Pf growth 96h
COc1ccc(-c2csc(NC(=O)CN3C(=O)CCC3=O)n2)c(OC)c1,-10%,-3,20%,-11,23%,71%
Cc1ccc(-c2cc(C)nc3ncnn23)cc1,-16%,1,x,40,0%,12µM*
COCC(=O)Nc1nnc(COc2ccc(Cl)cc2)s1,4%,20*,18%,73*,-20%,16%
CCSc1nc2c(c(=O)[nH]1)C(c1cccnc1)C(C(=O)OC)=C(C)N2 (stereo not given),4%,-3,-9%,-8,2%,125%
O=C(Nc1ccc2c(c1)OCO2)c1ccc(Br)c(S(=O)(=O)N2CCCC2)c1,-111%,28*,2.6µM*,61*,-2%,34%
CC1=NN(c2nc3ccccc3[nH]2)C(=O)/C1=C/N(C)C,x,-5,126%,2,-21%,u
COc1ccc(NC(=O)NCCC2=CCCCC2)cc1,-7%,28*,74%,71*,1%,33%
CC1CN(CCC(=O)Nc2ccccc2F)CC(C)O1 (stereo not given),23%,-2,u,-4,-7%,-9%
CC(=O)c1ccc(N2CCN(S(=O)(=O)c3ccc4c5c3CC(=O)N5CC(C)S4)CC2)cc1 (stereo not given),21%,2,3.3µM*,-20,6%,u
CN(C)Cc1cc(C(C)(C)C)cc(CN(C)C)c1O,6%,x,x,x,x,x
COc1ccc(CN(C(=O)CSc2nnc(-c3ccccc3F)o2)c2ccc(F)cc2)cc1,-24%,7,u,6,-6%,u
CN(C(=O)COc1nc2ccccc2s1)c1ccccc1,x,11,x,23*,x,x
Cc1cc(=O)[nH]c(SCC(=O)Nc2c(C)n(C)n(-c3ccccc3)c2=O)c1C#N,x,x,-13%,x,4%,-12%
Cc1cccn2c(=O)c(C=O)c(NCc3ccccc3)nc12,-7%,5,75%,20,0%,15%
O=C1/C(=C\c2ccc([N+](=O)[O-])cc2)CCc2ccccc21,0%,26*,29%,9,3%,150%
Nc1nc(N)c2c(ccc3nccc32)[nH]1,2%,-2,1.7µM*,-9,2%,3.7µM*
COc1ccc(CC(=O)NCC2CCCN(Cc3ccccc3Cl)C2)cc1 (stereo not given),5%,-3,-17%,-8,-4%,184%
NC1=NC(c2ccccc2)N=C(Nc2ccccc2)N1 (stereo not given),-20%,14*,4.7µM*,20,-1%,2.9µM*
COc1cc(CN(C(=S)NCC(=O)NC2CC2)C2CCCC2)cc(OC)c1OC,-6%,-2,-30%,-2,-28%,13%
COc1cccc(-c2nc(-c3cccs3)no2)c1,-7%,43*,259%,57*,-2%,390%
Cc1cccc(-c2nc(CN3CCN(Cc4cccc(F)c4)CC3)c(C)o2)c1,0%,-2,u,x,-1%,-88%
FC(F)(F)c1cnc(-c2cnc(-c3ccncc3)nc2)c(Cl)c1,x,20*,59%,20,-2%,107%
Cc1cccc(NC(=O)c2ccc(NCC3CCCO3)c([N+](=O)[O-])c2)c1 (stereo not given),3%,19*,6%,2,18%,u
CCOC(=O)C(C)On1c(-c2ccccc2)nc2ccc([N+](=O)[O-])cc21 (stereo not given),-68%,35*,118%,50*,-8%,x
CC(Sc1nnc(C2CCCCC2)n1N)C(=O)NCc1ccc2c(c1)OCO2 (stereo not given),-21%,-2,x,18,0%,-14%
SMILES,NS1 function inh,CHX counter,Pf growth 48h,Shiga inhibitor,SARS PLpro yeast,Pf growth 96h
Cc1ccc(S(=O)(=O)N2CCCCC2)cc1NC(=O)c1ccccn1,-4%,-2,0%,-6,-3%,0%
O=C(OCC(=O)N1CCC(Cc2ccccc2)CC1)c1cc(Cl)ccc1O,x,x,3%,x,0%,-30%
CCSc1nnc2c(n1)[nH]c1c(C)cccc12,-157%,19*,x,26,-18%,x
O=C(Nc1ncccc1Cl)c1cc2ccccc2o1,-13%,30*,304%,73*,-2%,179%
Cc1ccc(-c2cc(C(=O)NCCN3CCOCC3)c3ccccc3n2)o1,4%,-1,-6%,-6,-4%,u
CCOC(=O)/C(C#N)=C/c1ccc(OCC(=O)Nc2cc(C)ccc2C)c(OC)c1,1%,-3,20%,-4,9%,u
Cc1ccc(C(=O)Nc2ccc(Cl)cn2)cc1,-10%,34*,164%,55*,-4%,8%
CC(=O)c1cccc(N=Cc2c(O)ccc3ccccc23)c1,-2%,2,12%,-3,-5%,-8%
O=C(CSCc1ccccc1Cl)NCCSc1ccccn1,x,21*,20%,69,-4%,21%
COc1ccc(CNC(=O)Cn2nnc3ccccc3c2=O)cc1,6%,22*,90%,60*,3%,86%
COC(=O)c1cc(COC(=O)c2nc3nccc(C)n3n2)oc1C,x,-2,17%,-6,0%,14%
CCc1cc(C(=O)Nc2ncccc2O)sc1C,-98%,37*,29%,55*,0%,95%
COC(c1ccccc1)c1nnc(CCC(=O)N(C)CCCC2CCCC2)o1 (stereo not given),-31%,27*,-6%,46*,0%,u
COc1cccc(CN2CCN(Cc3cc4ccccc4o3)CC2CCO)c1 (stereo not given),20%,7,-14%,x,-1%,-24%
Cc1nnc(SCCn2c(N3CCN(C)CC3)nc3c2c(=O)[nH]c(=O)n3C)s1,-11%,-3,x,-15,1%,-15%
O=[N+]([O-])c1cc(C(F)(F)F)cc([N+](=O)[O-])c1NCCNC(=S)Nc1ccc(Cl)c(Cl)c1,-38%,6,9.3µM*,-3,-6%,u
Cc1ccc(C(=O)/C=C/Nc2ccc(S(=O)(=O)Nc3cc(C)nc(C)n3)cc2)cc1,-13%,29*,u,29,2%,1%
Cc1ccccc1NC(=O)c1cc2ccccc2o1,-17%,37*,179%,x,0%,10µM*
CCc1cc(=O)oc2c3c(cc(OCC(=O)NCc4ccccn4)c12)OC(C)(C)CC3,-39%,-1,u,-3,-9%,u
Cc1nnc(SCC(=O)Nc2ccc3c4c(cccc24)CC3)n1C,1%,-3,5%,-5,7%,-14%
CCCCC(=O)NC(c1cccc([N+](=O)[O-])c1)c1c(OC(C)=O)ccc2ccccc12 (stereo not given),2%,17*,0.83µM*,5,-9%,46%
O=C(Nc1nc(COc2ccccc2)cs1)C12CC3CC(CC(C3)C1)C2,-8%,19,x,27,u,u
CCOC(=O)N1CCC(N2Cc3cccc(C(=O)N4CCN(c5cccc(Cl)c5)CC4)c3C2=O)CC1,x,-6,-13%,-11,3%,u
CCOc1ccc(-c2c(=O)n(OCc3ccc([N+](=O)[O-])cc3)c3ccccc3[n+]2[O-])cc1,29%,10,40%,13,3%,12µM*

# Bioassay records deposited in PubChem by National Center for Advancing Translational Sciences (NCATS).
